{"source": "PubChem BioAssay (NCATS)", "note": "Inconclusive results are not listed. The source made the active and inactive calls. Calls come from the whole dose curve; as a rule, active = well fitted activation curve with a large enough effect; inconclusive = small, poorly fitted or top-dose-only effect; inactive = flat fitted curve, though single readings scatter."}
{"experiment": "Primary redox qHTS assay for identification of artifact compounds. (AID 1845223);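 note: 0% = DMSO and 100% = reference compound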", "conditions": "Amplex Red/HRP redox cycling with DTT, fluorescence; series mostly up to 53.8 µM; redox activity (% of DA3003): at the top concentration", "procedure,_shortened": "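Redox-cycling detection via DTT (250 uM final) oxidation coupled to Amplex Red (25 uM)/HRP (250 mU/mL) in HBSS. 15 min preincubation plus 30 min after DTT, room temperature. Ex/Em 525/598 nm; 4-parameter Hill fit against DMSO and 10 uM DA3003.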"}
{"smiles": "CC(C)=C1CC[C@]23CO[C@H](C2)[C@@](O)(C(=O)O)CCC13", "note": "(stereo not given in full)", "redox activity (% of DA3003)": "-10.9% (inactive)"}
{"smiles": "CN1[C@H]2C[C@H](OC(=O)[C@H](CO)c3ccccc3)C[C@@H]1[C@@H](O)C2", "redox activity (% of DA3003)": "-3.57% (inactive)"}
{"smiles": "CC(=O)OC1CC(O)C(C)(C)C2CC(OC(C)=O)C3(C)C(CCC4(C)C(c5ccoc5)C(=O)C5OC543)C12C", "note": "(stereo not given)", "redox activity (% of DA3003)": "0.232% [at 25.6 µM] (inactive)"}
{"smiles": "C=C[C@H]1[C@H](O[C@@H]2O[C@H](CO)[C@@H](O)[C@H](O)[C@H]2O)OC=C2C(=O)OCC[C@H]21", "redox activity (% of DA3003)": "-12.4% (inactive)"}
{"smiles": "Cc1cc(C(=O)CN2CCCC2)c(C)n1-c1ccc(F)cc1", "outcome": "inactive"}
